From PubChem BioAssay (Tox21)
Records with an inconclusive call do not appear. Calls of active or inactive are those of the source. Unless noted, calls come from the whole dose curve.

Tests used:
[1] = qHTS assay to identify small molecule agonists of the vitamin D receptor (VDR) signaling pathway - cell viability counter screen (AID 743224; active = well fitted curve in the direction sought with a large enough effect in the repeat runs; an effect the other way counts as inactive or inconclusive; note: series mostly up to about 63 µM; nearly all actives have a fitted effect of over 50% in size)
Outline: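 Counter screen for cytotoxicity: VDR-bla cells at 2,000 cells/well, 16 h compound exposure, then CellTiter-Glo luminescence after the beta-lactamase measurement.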

[2] = qHTS assay to identify small molecule antagonists of the vitamin D receptor (VDR) signaling pathway - cell viability counter screen (AID 743225; active = well fitted curve in the direction sought with a large enough effect in the repeat runs; an effect the other way counts as inactive or inconclusive; note: nearly all actives have a fitted effect of over 50% in size)
Outline: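 Parallel cytotoxicity test: VDR-UAS-bla HEK 293T, 3 nM (final) 1-alpha,25-dihydroxyvitamin D3 with test compound, 16 h, 37C. Endpoint is CellTiter-Glo luminescence in the same wells.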

[3] = qHTS assay to identify small molecule agonists of the NFkB signaling pathway (AID 1159509; active = well fitted curve in the direction sought with a large enough effect in the signal ratio in the repeat runs, not every such curve was filed as active; the % refers to the signal ratio; note: series mostly up to about 61 µM)
Outline: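 Beta-lactamase reporter assay run in quantitative high-throughput format on an NF-kB-responsive ME-180 line, with 5 hr compound treatment and a FRET-based blue/green fluorescence readout.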

[4] = qHTS assay to identify small molecule agonists of the NFkB signaling pathway - cell viability counter screen (AID 1159515); note: series mostly up to about 61 µM; nearly all actives have a fitted effect of over 55% in size
Outline: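 Counter screen run alongside the NFkB-bla agonist assay: ME-180 reporter cells exposed to compounds for 5 hr, then lysed with CellTiter-Glo in the same wells. Luminescence, read after 30 min, reflects viable cells.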

[5] = qHTS assay to identify small molecule agonists of the endoplasmic reticulum stress response signaling pathway (AID 1159516; active = well fitted activation curve with a large enough effect in the signal ratio in the repeat runs, not every such curve was filed as active; the % refers to the signal ratio)
Outline: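 For this screen, HeLa cells stably carrying beta-lactamase under the ER stress response element received test compounds, positive controls or DMSO for 5 hr at 37 C; B/G FRET substrate was then added and dual-wavelength emission recorded.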

[6] = qHTS assay to identify small molecule agonists of the endoplasmic reticulum stress response signaling pathway - cell viability counter screen (AID 1159517); note: series mostly up to about 61 µM; nearly all actives have a fitted effect of over 50% in size
Outline: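 Cytotoxicity of test compounds toward ESRE-bla HeLa cells was assessed after 5 hr exposure. The luminescent CellTiter-Glo signal was measured 30 min after reagent addition.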

[7] = qHTS assay to identify small molecule antagonists of the retinoid-related orphan receptor gamma (ROR-gamma) signaling pathway - cell viability counter screen (AID 1159520; active = well fitted curve in the direction sought with a large enough effect in the repeat runs; an effect the other way counts as inactive or inconclusive; note: nearly all actives have a fitted effect of over 50% in size)
Outline: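 Tet-on ROR gamma CHO cells (1,000/well) were plated 4 hr, given compounds in DMSO for 2 hr at 37 C, then induced with 1 uM final doxycycline for 16 hr. Viability was read as ATP by CellTiter-Glo luminescence after 30 min.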

[8] = biological target: Nuclear receptor ROR-gamma (Homo sapiens) (UniProt P51449); test: qHTS assay to identify small molecule antagonists of the retinoid-related orphan receptor gamma (ROR-gamma) signaling pathway (AID 1159521; active = well fitted curve in the direction sought with a large enough effect in the repeat runs; an effect the other way counts as inactive or inconclusive)
Outline: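 Decreased RORE-driven luciferase luminescence indicates antagonism. Tet-on RORγ CHO cells received compound, then 1 uM final doxycycline 2 h later; signal read after 16 h incubation.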

[9] = qHTS assay to identify small molecule agonists of the AP-1 signaling pathway - cell viability counter screen (AID 1159525); note: nearly all actives have a fitted effect of over 55% in size
Outline: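 Each titration point was normalised to DMSO and tetra n-octyl ammonium bromide controls. The read was Cell Titer Glo luminescence after 30 min at RT, following 5 h compound exposure of ME-180 AP-1-bla cells at 37 °C.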

[10] = qHTS assay to identify small molecule agonists of the AP-1 signaling pathway (AID 1159526)

Measured: Potency

CC(C)(C)c1n[nH]c(=S)n(N)c1=O
inactive: all assays above

CCCCCCCCCCCCCC
not listed: [8]
inactive: all other assays above

CC(CC=O)CCCC(C)(C)O (stereo not given)
not listed: [1] | [9]
inactive: all other assays above

Nc1nnc(-c2cccc(Cl)c2Cl)c(N)n1
not listed: [1]
inactive: all other assays above

CCc1ccc(C=O)cc1
not listed: [1]
inactive: all other assays above

Cc1[nH]cnc1-c1ccc(Cl)cc1
not listed: [8]
inactive: all other assays above

CCC(C=O)CC
not listed: [8]
inactive: all other assays above

Cc1c(I)c(=O)n(-c2ccccc2)n1C
not listed: [2] | [8]
inactive: all other assays above

CCCCCCCCOS(=O)(=O)O
not listed: [2] | [9]
inactive: all other assays above

C[C@H](CCC(=O)O)[C@H]1CC[C@H]2[C@@H]3C(=O)C[C@@H]4CC(=O)CC[C@]4(C)[C@H]3CC(=O)[C@]12C
not listed: [1] | [2] | [9]
inactive: all other assays above

O=C(OCc1ccccc1)C(=O)OCc1ccccc1
not listed: [9]
inactive: all other assays above

CN1C(C)(C)CCCC1(C)C
not listed: [1] | [9]
inactive: all other assays above

O=C(O)Cc1ccc(Cl)cc1Cl
not listed: [1]
inactive: all other assays above

CCOC(=O)c1ncn2c1CN(C)C(=O)c1cc(F)ccc1-2
not listed: [8]
inactive: all other assays above

CCN(C)C(=O)Oc1cccc([C@H](C)N(C)C)c1
not listed: [2] | [9]
inactive: all other assays above

C=CC(OCC)OCC
not listed: [9]
inactive: all other assays above

CC(=O)Nc1ccc(S(=O)(=O)Nc2ccc([N+](=O)[O-])cc2)cc1
not listed: [8]
inactive: all other assays above

CCC(CC)CO
not listed: [9]
inactive: all other assays above

C=C(C)C(=O)OCCN(CC)CC
not listed: [1] | [9]
inactive: all other assays above

CC(C)C[C@H](NC(=O)CNC(=O)[C@H](Cc1ccc(O)cc1)NC(=O)[C@H](CO)NC(=O)[C@H](Cc1c[nH]c2ccccc12)NC(=O)[C@H](Cc1cnc[nH]1)NC(=O)[C@@H]1CCC(=O)N1)C(=O)N[C@@H](CCCN=C(N)N)C(=O)N1CCC[C@H]1C(=O)NCC(N)=O (stereo in doubt)
not listed: [1]
inactive: all other assays above

CC(C(=O)O)c1ccc2c(c1)CC(=O)c1ccccc1S2 (stereo not given)
not listed: [8]
inactive: all other assays above

C[Si](C)(C)C
not listed: [9]
inactive: all other assays above

CCCCOC(=O)c1ccccc1
not listed: [9]
inactive: all other assays above

Cc1cc2cc3c(C)cc(=O)oc3c(C)c2o1
not listed: [8]
inactive: all other assays above

COc1ccc(C2CNC(=O)C2)cc1OC1CCCC1 (stereo not given)
not listed: [9]
inactive: all other assays above

O=S(=O)(O)CCN1CCN(CCO)CC1
not listed: [9]
inactive: all other assays above

CC(=O)/C=C/C1C(C)=CCC(C)C1(C)C (stereo not given)
not listed: [2] | [9]
inactive: all other assays above
